Measurements taken from article PMC5869772, “Quantitative profiling of BATF family proteins/JUNB/IRF hetero-trimers using Spec-seq”.

These sequences were tested against T1, BATF3;JUNB (human;human, UniProt Q9NR55;P17275 1-127;148-347, |) (assay: Spec-seq (EMSA and sequencing of bound and unbound bands); 100 nM BATFx-JUNB, 1 uM dsDNA library, 50 mM K acetate, 20 mM Tris-acetate, 10 mM Mg acetate, 100 ug/ml BSA, pH 7.9, 10% glycerol, 30 min on ice; native 9% PAGE at 4 C; low values mean tight binding). Details: protein: recombinant;recombinant; tags: N-terminal mCherry-TEV, cleaved off;C-terminal 6His; copies: 1;1; dsDNA, one strand shown.
T1 sequence 1: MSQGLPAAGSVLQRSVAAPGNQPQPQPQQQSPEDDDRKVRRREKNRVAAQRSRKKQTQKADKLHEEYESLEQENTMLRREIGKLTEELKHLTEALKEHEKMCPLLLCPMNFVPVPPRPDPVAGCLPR
T1 sequence 2: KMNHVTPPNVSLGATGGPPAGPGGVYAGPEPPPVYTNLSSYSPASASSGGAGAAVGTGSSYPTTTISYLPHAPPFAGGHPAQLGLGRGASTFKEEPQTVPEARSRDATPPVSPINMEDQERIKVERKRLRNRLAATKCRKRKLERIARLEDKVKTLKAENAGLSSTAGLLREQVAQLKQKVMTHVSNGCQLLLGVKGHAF
Outline: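 The protein, at 100 nM, was incubated with 1 μM double-stranded degenerate DNA library for 30 min on ice in NEB Cutsmart buffer with 10% glycerol, then resolved by native 9% PAGE at 4 °C. Excised bound and unbound bands were PCR-barcoded and Illumina-sequenced, and each sequence's relative binding energy in kT is −ln of its bound/unbound read-count ratio.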

Sequence	binding signal
GATAGTCTCATTTTCACCCCGTGAAATGTGTCATTTGTTCCATTACAGTATCTGT	-0.44 kT
GATAGTCTCATTTTCACCCCGTGAAAGCGAGTCATTGTTCCATTACAGTATCTGT	-0.148 kT
GATAGTCTCATTTTCACCCCGTGAAACGACTCATTTGTTCCATTACAGTATCTGT	0.267 kT
GATAGTCTCATTTTCACCCCGTGAAATGACGCCATTGTTCCATTACAGTATCTGT	-0.802 kT
GATAGTCTCATTTTCACCCCGTGAAATGCCTCATTTGTTCCATTACAGTATCTGT	1.01 kT
GATAGTCTCATTTTCACCCCGTGAAATGAGTCGGTTGTTCCATTACAGTATCTGT	0.619 kT
GATAGTCTCATTTTCACCCCGTGAAATGACTCGTTTGTTCCATTACAGTATCTGT	0.243 kT
GATAGTCTCATTTTCACCCCGTGAAATGAGTCTTTTGTTCCATTACAGTATCTGT	0.768 kT
GATAGTCTCATTTTCACCCCGTGAAATGAGCCATTTGTTCCATTACAGTATCTGT	0.914 kT
GATAGTCTCATTTTCACCCCGTGAAATGACGTCGTTGTTCCATTACAGTATCTGT	-0.759 kT
GATAGTCTCATTTTCACCCCGTGAAATCAGTCATTTGTTCCATTACAGTATCTGT	-0.231 kT
GATAGTCTCATTTTCACCCCGTGAAACGACGTCATTGTTCCATTACAGTATCTGT	-1.03 kT
GATAGTCTCATTTTCACCCCGTGAAATGACTTCATTGTTCCATTACAGTATCTGT	-0.643 kT
GATAGTCTCATTTTCACCCCGTGAAAGTGGGTCATTGTTCCATTACAGTATCTGT	0.613 kT
GATAGTCTCATTTTCACCCCGTGAAATTGTGTCATTGTTCCATTACAGTATCTGT	-0.677 kT
GATAGTCTCATTTTCACCCCGTGAAATGAGTCTCTTGTTCCATTACAGTATCTGT	0.936 kT
GATAGTCTCATTTTCACCCCGTGAAATGGAGTCATTGTTCCATTACAGTATCTGT	-0.305 kT

Sequence	binding signal
GATAGTCTCATTTTCACCCCGTGAAACTGGGTCATTGTTCCATTACAGTATCTGT	0.562 kT
GATAGTCTCATTTTCACCCCGTGAAATGAGTGACTTGTTCCATTACAGTATCTGT	0.384 kT
GATAGTCTCATTTTCACCCCGTGAAATTCAGTCATTGTTCCATTACAGTATCTGT	-0.0636 kT
GATAGTCTCATTTTCACCCCGTGAAATGGCGTCATTGTTCCATTACAGTATCTGT	-1.11 kT
GATAGTCTCATTTTCACCCCGTGAAATGACTTATTTGTTCCATTACAGTATCTGT	0.185 kT
GATAGTCTCATTTTCACCCCGTGAAATGACTGAGTTGTTCCATTACAGTATCTGT	0.26 kT
GATAGTCTCATTTTCACCCCGTGAAATGACACAGTTGTTCCATTACAGTATCTGT	0.492 kT
GATAGTCTCATTTTCACCCCGTGAAATGAGTCCGTTGTTCCATTACAGTATCTGT	1.04 kT
GATAGTCTCATTTTCACCCCGTGAAATGACTCTTTTGTTCCATTACAGTATCTGT	0.524 kT
GATAGTCTCATTTTCACCCCGTGAAATGACGCAATTGTTCCATTACAGTATCTGT	-1.27 kT
GATAGTCTCATTTTCACCCCGTGAAATGAGACACTTGTTCCATTACAGTATCTGT	1.3 kT
GATAGTCTCATTTTCACCCCGTGAAAAGGAGTCATTGTTCCATTACAGTATCTGT	0.185 kT
GATAGTCTCATTTTCACCCCGTGAAATTACGTCATTGTTCCATTACAGTATCTGT	-1.82 kT
GATAGTCTCATTTTCACCCCGTGAAAAGACTCATTTGTTCCATTACAGTATCTGT	0.446 kT
GATAGTCTCATTTTCACCCCGTGAAATGACTCACTTGTTCCATTACAGTATCTGT	-0.943 kT
GATAGTCTCATTTTCACCCCGTGAAACTGAGTCATTGTTCCATTACAGTATCTGT	-1.63 kT
